# Source: the supplement of paper PMC3724861
# The entries come from a sample that favours hits as a whole. The hit rate among all sequences tested is not known here.
# Tested on: T1, Caupolican (Caup) homeodomain DNA-binding domain
# T1 sequence: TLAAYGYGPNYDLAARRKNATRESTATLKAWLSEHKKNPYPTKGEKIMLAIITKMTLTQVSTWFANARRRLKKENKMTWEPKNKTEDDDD
# Test: PBM E-score (8-mer, recovered from the published 9-mer minima) (E-score (dimensionless, -0.5 to 0.5)); Drosophila protein; higher = stronger relative binding preference, active = 0.31 or more
# Summary of the method: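 Caup's homeodomain DNA-binding domain (residues 214-303) was made by in vitro transcription and translation and applied at 100 nM to custom-designed protein binding microarrays. Each value is an enrichment score that gives relative binding preference for a short DNA word, with higher meaning stronger. The 8-mer values were recovered from published 9-mer scores, each of which was the minimum of its two constituent 8-mer scores. A cutoff of 0.31 marks candidate sites.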
row,Sequence,PBM E-score
1,CTTGTAAC,0.424 (active)
2,AGCTGGTG,-0.0997 (inactive)
3,AAACACGA,≥ 0.351 (active)
4,ACTACATC,0.33 (active)
5,AACGAATG,0.00089 (inactive)
6,TATGAACA,0.286 (inactive)
7,ATTAGTAG,0.212 (inactive)
8,GATACATA,0.321 (active)
9,GGCAGCTA,-0.136 (inactive)
10,CTACAACC,0.281 (inactive)
11,CGCTTTAC,0.0463 (inactive)
12,AACTAACT,-0.00416 (inactive)
13,CGGCTTAG,-0.235 (inactive)
14,CCCATCCG,-0.202 (inactive)
15,AATGTCCA,0.251 (inactive)
16,ACATGTCC,0.438 (active)
17,CCGCTACA,0.0971 (inactive)
18,ATTACAGG,0.244 (inactive)
19,AAACAAAA,0.189 (inactive)
20,AATTACAC,0.299 (inactive)
21,TACAAGAA,0.351 (active)
22,AAAATTTC,-0.0281 (inactive)
23,ACTATGTA,0.312 (active)
24,ACGTACAA,0.288 (inactive)

row,Sequence,PBM E-score
1,GTTAAGGA,0.00704 (inactive)
2,ACTACACC,0.281 (inactive)
3,GGTTGTCA,0.331 (active)
4,ACGTTGTA,0.291 (inactive)
5,CGAACACA,0.167 (inactive)
6,AGGTAACC,-0.0119 (inactive)
7,ACGTGTCG,0.301 (inactive)
8,AAAACATC,0.305 (inactive)
9,CATTACCA,0.119 (inactive)
10,ATCCAATC,0.102 (inactive)
11,AACCCGCG,-0.0635 (inactive)
12,ACCTGCAA,-0.023 (inactive)
13,ACAAGATA,0.342 (active)
14,AGACAACC,0.201 (inactive)
15,TAGTTTAA,0.218 (inactive)
16,ACAAGACA,≥ 0.352 (active)
17,TGTGTAAA,0.318 (active)
18,ATGTCACG,0.367 (active)
19,AACACGGC,0.166 (inactive)
20,CCAACACG,0.237 (inactive)
21,AACACGTG,≥ 0.351 (active)
22,GACTATGA,0.0441 (inactive)
23,TACATAAA,0.329 (active)
24,GTATGACA,0.312 (active)

row,Sequence,PBM E-score
1,GGGATATA,-0.0036 (inactive)
2,CCTGTCAA,0.172 (inactive)
3,CTATGTGA,0.137 (inactive)
4,ATATGTTG,0.324 (active)
5,CGATGTCA,0.311 (active)
6,CGGTCATA,-0.0654 (inactive)
7,CGCTTCAA,-0.0124 (inactive)
8,ACTTAATC,0.0653 (inactive)
9,CGACAAGC,0.224 (inactive)
10,AGCCATAA,0.0213 (inactive)
11,ATGTTTGA,0.327 (active)
12,AGCGACAC,0.188 (inactive)
13,ACAAGGTC,0.298 (inactive)
14,CACATAAC,0.223 (inactive)
15,CGCATGCA,0.025 (inactive)
16,CATATTTA,0.178 (inactive)
17,GTGTATCA,0.276 (inactive)
18,AAAGGCGT,-0.125 (inactive)
19,GAGTTACA,0.215 (inactive)
20,AACTCGGG,-0.0964 (inactive)
21,ATACACCG,0.184 (inactive)
22,GATCTGGC,-0.0642 (inactive)
23,ACATAATC,0.202 (inactive)
24,CAACAAAG,0.159 (inactive)

row,Sequence,PBM E-score
1,GATCTACA,0.145 (inactive)
2,AGTTGGCC,-0.159 (inactive)
3,GATGAACA,0.196 (inactive)
4,ATGACACC,0.266 (inactive)
5,ATATACAC,0.348 (active)
6,CCGTGTTC,≥ 0.382 (active)
7,CATAGAGA,0.113 (inactive)
8,CGTATGTA,0.289 (inactive)
9,CCAAGTAC,0.0484 (inactive)
10,CTAGCGTA,-0.0972 (inactive)
11,AGCACATG,0.164 (inactive)
12,ACGAAGTA,0.0633 (inactive)
13,CAACAAGC,0.202 (inactive)
14,GGTTGTGA,0.0824 (inactive)
15,ATTACAAA,0.259 (inactive)
16,AAAGGTCT,-0.0899 (inactive)
17,ATACATCA,0.334 (active)
18,AAACATAA,0.321 (active)
19,AATGACAG,0.219 (inactive)
20,ATATTACA,0.35 (active)
21,GAAGTGAC,0.0523 (inactive)
22,CCACATGA,0.124 (inactive)
23,AAACACAA,0.27 (inactive)
24,ATAGGGGA,-0.137 (inactive)

row,Sequence,PBM E-score
1,TACATATA,0.379 (active)
2,AACATGTT,0.45 (active)
3,ATGGTATC,0.109 (inactive)
4,CGTCCGGC,-0.219 (inactive)
5,AGATGTCA,0.279 (inactive)
6,CATCCCAC,-0.133 (inactive)
7,CCTCTACG,-0.0999 (inactive)
8,ATAGCTTC,-0.0833 (inactive)
9,CCAATGGA,-0.156 (inactive)
10,TGTCATAA,0.338 (active)
11,ATTGTCTA,0.194 (inactive)
12,CTTGTATA,0.353 (active)
13,AATGTACT,0.269 (inactive)
14,GAAACTGC,-0.184 (inactive)
15,ATGTTGTA,0.431 (active)
16,GGGTAACA,0.216 (inactive)
17,AGACCGGG,-0.179 (inactive)
18,ATGTTAAA,0.353 (active)
19,AACATTGG,0.159 (inactive)
20,CTTACAAG,0.343 (active)
21,AAAGTGGT,0.0391 (inactive)
22,ACAACATA,0.411 (active)
23,GAAATGTA,0.131 (inactive)
24,CAGTAGTA,0.175 (inactive)

row,Sequence,PBM E-score
1,CCTTGTCC,0.171 (inactive)
2,GTGATTCA,0.0823 (inactive)
3,GGGGTACA,0.0877 (inactive)
4,AAAACAAT,0.177 (inactive)
5,CTACATGC,0.369 (active)
6,ACGTTACG,0.0614 (inactive)
7,TAACATAA,0.327 (active)
8,GTAACAAA,0.217 (inactive)
9,ACAAGGAT,0.315 (active)
10,GCGTTTAC,-0.0438 (inactive)
11,CAAATGTC,0.141 (inactive)
12,ATACGAAG,0.0288 (inactive)
13,ACATAAAG,0.215 (inactive)
14,ACAAAGGA,0.131 (inactive)
15,ACATGCGG,0.195 (inactive)
16,CACAGTAA,0.122 (inactive)
17,ACTACACG,≥ 0.357 (active)
18,ACTGAGCA,0.0738 (inactive)
19,ACATCATA,0.318 (active)
20,CGACATCC,0.134 (inactive)
21,ACGTAGCT,0.0358 (inactive)
22,ACGGCAGT,-0.0873 (inactive)
23,CGGTCTTA,-0.00157 (inactive)
24,ATTAGTGC,0.105 (inactive)

row,Sequence,PBM E-score
1,ATGGTATG,0.132 (inactive)
2,AGTGAAAC,0.108 (inactive)
3,ACACTCTA,0.0891 (inactive)
4,GCCTGGCC,-0.292 (inactive)
5,ACTTGCAT,0.137 (inactive)
6,TGTACAAA,0.384 (active)
7,CAACAAGA,0.241 (inactive)
8,GACAAAGA,0.13 (inactive)
9,AATATTGG,0.0704 (inactive)
10,ACTAGCTC,0.0549 (inactive)
11,AACAATGG,0.198 (inactive)
12,ACTGTGAT,0.066 (inactive)
13,AACAAACT,0.23 (inactive)
14,GCGACCGC,-0.261 (inactive)
15,GACATAGA,0.187 (inactive)
16,ATTCATGC,0.0406 (inactive)
17,TCGCAACA,0.0932 (inactive)
18,AAATGTCC,0.126 (inactive)
19,CTGTTACC,0.142 (inactive)
20,CTACTCAA,0.116 (inactive)
21,GGGCTGAC,-0.108 (inactive)
22,GCTCCACC,-0.174 (inactive)
23,ACAAGAAT,0.307 (inactive)
24,CATTTTGA,0.0478 (inactive)

row,Sequence,PBM E-score
1,AACGTGTA,0.371 (active)
2,GTGTACGA,0.226 (inactive)
3,ATATGTTA,0.338 (active)
4,GGCATGAA,0.0161 (inactive)
5,AGGTAAAA,0.0159 (inactive)
6,CTGTAAAA,0.121 (inactive)
7,AAATCACA,0.108 (inactive)
8,CTCCGTGA,-0.0581 (inactive)
9,ACAAATGG,0.193 (inactive)
10,ATTTGTTA,0.219 (inactive)
11,CGTGATAG,-0.0553 (inactive)
12,AAGTTATG,0.185 (inactive)
13,CCATGAAC,0.0647 (inactive)
14,AGGTAGAA,0.0148 (inactive)
15,CTACACGA,0.295 (inactive)
16,AAGCATAA,0.0796 (inactive)
17,CACATGCC,0.0641 (inactive)
18,AGGTACAG,0.146 (inactive)
19,GCAAGTAC,0.176 (inactive)
20,ACATGGAC,0.338 (active)
21,GTCTTGTA,0.352 (active)
22,AATTAACC,0.0386 (inactive)
23,CACACCGG,-0.087 (inactive)
24,AAATGGTA,0.174 (inactive)

row,Sequence,PBM E-score
1,GTAGGCAC,-0.096 (inactive)
2,CCCTGTAA,0.161 (inactive)
3,GACTCGCA,-0.115 (inactive)
4,GAAGAGGA,-0.161 (inactive)
5,CACATCAA,0.0655 (inactive)
6,CTACATTA,0.199 (inactive)
7,CGACAACA,0.342 (active)
8,AACAAAAC,0.179 (inactive)
9,ATCATGAC,0.233 (inactive)
10,CATGAAGG,0.0126 (inactive)
11,AAAGAGTA,0.0035 (inactive)
12,ATGTTAGA,0.329 (active)
13,TCATGGAA,0.0375 (inactive)
14,ACACGATA,0.322 (active)
15,CTACAGGA,0.245 (inactive)
16,AAACACGC,0.248 (inactive)
17,GGTGAACA,0.183 (inactive)
18,ATCGACGG,-0.105 (inactive)
19,CCGCGTCA,-0.126 (inactive)
20,GTCTACAA,0.185 (inactive)
21,GTCGTACA,0.352 (active)
22,CAAAGTTC,-0.0431 (inactive)
23,ATCTAGTG,0.0489 (inactive)
24,GTGGCTTA,-0.0913 (inactive)

row,Sequence,PBM E-score
1,AGTACATG,0.45 (active)
2,CAATACAA,0.261 (inactive)
3,CAGTTAAC,-0.00501 (inactive)
4,GACATATA,0.305 (inactive)
5,CAACCGTA,0.0275 (inactive)
6,CCTGGCAA,-0.121 (inactive)
7,CTCTGGAA,-0.12 (inactive)
8,CTGTTGTC,0.256 (inactive)
9,CAGAGCGG,-0.155 (inactive)
10,CATACATA,0.286 (inactive)
11,AAACTTTC,-0.0217 (inactive)
12,AACGACAT,0.358 (active)
13,CGTCTGCC,-0.188 (inactive)
14,AAGAACAG,0.172 (inactive)
15,AACATCTC,0.254 (inactive)
16,ATGTACGA,0.395 (active)
17,GATGTGTA,0.252 (inactive)
18,GAGTAACC,-0.034 (inactive)
19,AGGAGTAT,0.00187 (inactive)
20,AGCATGGG,-0.0663 (inactive)
21,ACGAACAG,0.137 (inactive)
22,TGACATAA,0.311 (active)
23,ACTAGTGA,0.113 (inactive)
